Drawing on PubChem BioAssay (NCI), this text covers growth for eight compounds.

The structures appear in SMILES notation. The panel holds about 83,000 compounds, 20% with a hit somewhere; the sample as a whole holds those more often.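 Step 1: grow cells in 96-well plates. Step 2: add test compound at a single concentration. Step 3: incubate 48 h. Step 4: record percent growth.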 Values without a mark were called inactive. Calls of active or inactive are those of the source. How the source made its calls: active means growth percent below 10; inactive means the rest.

Holding throughout (experiment): NCI-60 one-dose screen, 48 h (100 = growth as untreated, 0 = no growth, -100 = all killed)
What all share (settings): 10 µM unless noted

The test system of assay [1] is K-562 leukemia.
The test system of assay [2] is MALME-3M melanoma.
Assay [3] deals with MDA-MB-231 breast.
For assay [4], the system named is RXF 393 renal.
The test system of assay [5] is SF-268 CNS.
In assay [6] the test system is SF-295 CNS.
For assay [7], the system named is SF-539 CNS.
Assay [8] relates to UACC-257 melanoma.
Assay [9] relates to M14 melanoma.
Assay [10] relates to HCT-15 colon.
The subject of assay [11] is HT29 colon.
Assay [12] deals with SNB-75 CNS.
Assay [13] relates to SNB-19 CNS.
Assay [14] concerns U251 CNS.
The test system of assay [15] is PC-3 prostate.
Assay [16] relates to SK-MEL-5 melanoma.
Assay [17] deals with LOX IMVI melanoma.
Assay [18] deals with SK-MEL-28 melanoma.
The test system of assay [19] is SK-MEL-2 melanoma.
Assay [20] has as its system UACC-62 melanoma.

For the compound `COc1ccc(/C=N/Nc2ccnc3cc(Cl)ccc23)cc1Cl`, the growth is -52.8% (active) in [1]; -78.5% (active) in assay [2]; -71.3% (active) in assay [3]; -58% (active) in [4]; -64.7% (active) in [5]; -53.1% (active) in assay [6]. The growth in [7] was -90.4% (active); in assay [8], -84.4% (active); in assay [9], -84.5% (active); in [10], -20.4% (active); in assay [11] it was -55.3% (active); in assay [12], -88.5% (active). Besides, the growth is -79.2% (active) in [13]; -90.7% (active) in [14]; -24.9% (active) in assay [15]; -93.5% (active) in [16]; -35.5% (active) in assay [17]; -92.4% (active) in assay [18].
Turning to `N[C@@H](Cc1cn(-c2ccnc3ccccc23)nn1)C(=O)O`, the growth in assay [1] is 107%; in assay [2] it was 95.5%; in [3], 97.5%; in assay [4] it was 121%; in assay [5], 103%; in assay [6] it was 104%. Besides, the growth was 93% in assay [7]; 106% in [8]; 108% in assay [9]; 114% in assay [10]; 102% in assay [11]; 98.5% in assay [12]. Further, the growth is 88.7% in assay [13]; 101% in [14]; 96.2% in assay [15]; 103% in assay [16]; 102% in assay [17]; 97% in assay [18]. Besides, the growth in assay [19] was 124%.
`C#Cc1nc(C2=C(C)C(=N\O)/C(=N/O)C2)cs1`: the growth in [1] is 94%; in [2], 94.4%; in [3], 61.4%; in assay [4], 104%; in assay [5] it was 86.1%; in assay [6], 101%. Moreover, the growth was 93.9% in assay [7]; 102% in assay [8]; 89.6% in assay [9]; 94.5% in [10]; 111% in assay [11]; 60% in assay [12]. Further, the growth in assay [13] was 95.6%; in assay [14] it was 103%; in assay [15], 90.6%; in assay [16] it was 99%; in assay [20], 91.8%; in [18], 111%. Moreover, in [19], the growth is 108%.
Take `N/C(=N\c1nc2c(Br)cccc2s1)C(Br)Br`: the growth in assay [1] was 3.75% (active); in assay [2] it was -36.7% (active); in assay [3] it was -9.45% (active); in assay [4], -51.1% (active); in [5], 49.2%; in [6], 11.8%. For the same compound, the growth in [7] is -28.3% (active); in assay [8], 51.4%; in assay [9], 10.9%; in [10], -27.7% (active); in assay [11], -11.3% (active); in assay [12], -0.636% (active). The growth in [13] is 27.7%; in [14] it was -28.2% (active); in [15], 13.5%; in assay [16] it was 68.3%; in assay [17] it was -84.9% (active); in assay [18], -5.02% (active). Also, the growth in assay [19] is -42.1% (active).
For `C#Cc1nc(C2=C(C)/C(=N/OCc3ccccc3)CC2)cs1`, the growth in assay [1] was 75.5%; in assay [2], -44% (active); in assay [3], -39.2% (active); in assay [4], 33.6%; in assay [5], 0.651% (active); in assay [6], -84% (active). Further, the growth in [7] was -86.5% (active); in assay [8] it was 84.4%; in assay [9], 75.4%; in [10], 53.4%; in [11], 67%; in [12], -88.4% (active). The growth in assay [13] is 72.8%; in [14], 37.6%; in assay [15], 82.3%; in [16], 85.7%; in assay [20] it was 62.5%; in assay [18], 94.6%. The growth in assay [19] was 98.7%.
On to `Cn1ccnc1C(=O)/C=C/c1ccc(NC(=O)Nc2ccc(F)cc2)cc1`, for which the growth in assay [1] is 9.78% (active); in [2], 69%; in assay [3] it was 28.8%; in assay [4] it was 19.4%; in [5] it was 55.6%; in assay [6], 23.3%. The growth is -15.6% (active) in assay [7]; 85.6% in [8]; 45.1% in assay [9]; 21% in [10]; 11.7% in assay [11]; 39.3% in assay [12]. For the same compound, the growth in assay [13] was 33.9%; in [14] it was 20.1%; in assay [15], 53.2%; in [16], 77.8%; in [20], 46.3%; in assay [18], 75.5%. In [19], the growth is 95%.
`[Cl][Ru].c1ccc(-c2cc(-c3ccccn3)nc(-c3ccccn3)c2)cc1.c1ccc(-c2ccnc3c2ccc2c(-c4ccccc4)ccnc23)cc1`: the growth in assay [1] is 1.44% (active); in [2], -34.3% (active); in assay [3], -48.4% (active); in assay [4] it was -39% (active); in assay [5], 13.8%; in [6], -23.1% (active). Besides, the growth in assay [7] is -20.5% (active); in assay [8] it was -28.7% (active); in assay [9], -57.1% (active); in assay [10], 45.8%; in assay [11] it was -47.6% (active); in assay [12], -20% (active). Further, the growth in assay [13] is 12.2%; in [14], -54.8% (active); in assay [15], -7.82% (active); in [16], -94.9% (active); in [17], -71.4% (active); in assay [18], -73.5% (active). Moreover, the growth in [19] is -91.6% (active).
For `CS(=O)(=O)c1ccc(-c2nc3ccccn3c2/C=N/Nc2nc(-c3ccc(Br)cc3)cs2)cc1`, the growth in assay [1] was 86.1%; in assay [2], 128%; in assay [3], 105%; in assay [4] it was 99.7%; in [5], 108%; in assay [6] it was 102%. Besides, the growth in [7] was 105%; in [8], 122%; in assay [9], 112%; in [10], 92.6%; in assay [11], 114%; in [12], 114%. The growth is 103% in assay [13]; 107% in assay [14]; 100% in [15]; 96.5% in assay [16]; 112% in assay [17]; 103% in assay [18]. In addition, in [19], the growth is 113%.
